What was measured:
Assay in all cases: DAPPL (digital affinity profiling via proximity ligation, sequencing); 10 mM Tris-HCl pH 7.5, 50 mM NaCl, 1 mM DTT, 4% glycerol, room temperature, 30 min; GST-TFs on glutathione beads, 16-mer random dsDNA library, 0.1% formaldehyde crosslink after washing; high values mean tight binding
Conditions in all cases: protein: recombinant; tags: N-terminal GST; dsDNA, one strand shown
FEV = target: T1, FEV (Homo sapiens, UniProt Q99581 1-238)
T1 sequence: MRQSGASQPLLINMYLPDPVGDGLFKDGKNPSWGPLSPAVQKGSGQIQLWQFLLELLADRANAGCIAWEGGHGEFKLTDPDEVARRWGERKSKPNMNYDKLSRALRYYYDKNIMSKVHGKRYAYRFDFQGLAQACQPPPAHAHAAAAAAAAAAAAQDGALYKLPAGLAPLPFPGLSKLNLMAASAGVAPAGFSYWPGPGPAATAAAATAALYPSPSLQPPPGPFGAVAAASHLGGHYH
How it was run: (§1)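 A tag-only sample was pooled with DNA-barcoded human transcription factors that had been expressed in yeast as GST fusions and captured on glutathione beads. The pools were incubated for 30 min at room temperature with 200 nmole of a random double-stranded 16-mer DNA library in Tris/NaCl/DTT/glycerol buffer, then washed, crosslinked with 0.1% formaldehyde, proximity-ligated (BsaI/T4 ligase, 1 h, 37 °C), PCR-amplified and sequenced on an Illumina NextSeq500. Binding signal is each hexamer's read frequency for a factor divided by its frequency for the tag-only sample.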

ETV5 = ETV5 (Homo sapiens, UniProt P41161 1-510)
How it was run: as §1

SPIC = target: T2, SPIC (Homo sapiens, UniProt Q8N5J4 1-248)
T2 sequence: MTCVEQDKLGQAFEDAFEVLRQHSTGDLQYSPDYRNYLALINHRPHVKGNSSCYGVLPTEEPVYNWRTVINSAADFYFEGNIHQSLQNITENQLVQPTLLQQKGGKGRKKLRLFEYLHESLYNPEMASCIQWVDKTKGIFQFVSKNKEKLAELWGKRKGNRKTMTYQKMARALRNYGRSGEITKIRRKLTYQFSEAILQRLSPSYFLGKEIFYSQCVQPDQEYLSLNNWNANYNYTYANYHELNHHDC
How it was run: as §1

ELF4 = ELF4 (Homo sapiens, UniProt Q99607 1-663)
How it was run: as §1

ELK4 = target: T3, ELK4 (Homo sapiens, UniProt P28324-2 1-405)
T3 sequence: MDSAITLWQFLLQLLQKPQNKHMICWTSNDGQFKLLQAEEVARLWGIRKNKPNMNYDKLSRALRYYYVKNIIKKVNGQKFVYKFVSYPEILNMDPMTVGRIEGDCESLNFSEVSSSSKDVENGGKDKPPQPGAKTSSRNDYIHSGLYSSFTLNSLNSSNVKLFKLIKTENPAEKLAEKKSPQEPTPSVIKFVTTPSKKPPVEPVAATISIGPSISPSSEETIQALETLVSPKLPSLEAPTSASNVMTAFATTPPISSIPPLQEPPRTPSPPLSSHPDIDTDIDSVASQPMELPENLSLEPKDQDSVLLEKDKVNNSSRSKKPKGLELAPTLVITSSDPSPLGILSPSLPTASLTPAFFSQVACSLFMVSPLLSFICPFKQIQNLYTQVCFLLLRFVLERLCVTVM
How it was run: as §1

ETV2 = target: T4, ETV2 (Homo sapiens, UniProt O00321 1-342)
T4 sequence: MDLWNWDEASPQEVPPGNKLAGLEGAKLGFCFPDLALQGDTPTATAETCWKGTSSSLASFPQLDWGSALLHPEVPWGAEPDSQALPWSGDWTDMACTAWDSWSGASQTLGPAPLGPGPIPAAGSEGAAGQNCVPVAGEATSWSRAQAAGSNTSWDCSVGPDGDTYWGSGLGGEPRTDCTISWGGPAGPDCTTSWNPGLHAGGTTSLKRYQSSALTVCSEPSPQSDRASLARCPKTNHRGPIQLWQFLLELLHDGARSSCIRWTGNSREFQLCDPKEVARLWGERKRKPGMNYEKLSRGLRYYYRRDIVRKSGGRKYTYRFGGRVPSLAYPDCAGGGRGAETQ
How it was run: as §1

ELF3 = target: T5, ELF3 (Homo sapiens, UniProt P78545 1-371)
T5 sequence: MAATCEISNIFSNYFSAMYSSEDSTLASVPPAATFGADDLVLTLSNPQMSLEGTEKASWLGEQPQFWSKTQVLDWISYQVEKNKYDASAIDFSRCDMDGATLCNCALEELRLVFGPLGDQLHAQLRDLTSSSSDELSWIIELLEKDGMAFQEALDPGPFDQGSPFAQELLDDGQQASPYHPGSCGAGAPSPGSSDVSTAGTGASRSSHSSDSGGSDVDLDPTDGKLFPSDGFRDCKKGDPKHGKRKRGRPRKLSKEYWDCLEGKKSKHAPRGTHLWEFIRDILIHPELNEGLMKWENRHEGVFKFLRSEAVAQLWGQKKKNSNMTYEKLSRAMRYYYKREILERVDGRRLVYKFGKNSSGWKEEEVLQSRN
How it was run: as §1

ETV1 = ETV1 (Homo sapiens, UniProt P50549 1-477)
How it was run: as §1

ERF = target: T6, ERF (Homo sapiens, UniProt P50548 1-548)
T6 sequence: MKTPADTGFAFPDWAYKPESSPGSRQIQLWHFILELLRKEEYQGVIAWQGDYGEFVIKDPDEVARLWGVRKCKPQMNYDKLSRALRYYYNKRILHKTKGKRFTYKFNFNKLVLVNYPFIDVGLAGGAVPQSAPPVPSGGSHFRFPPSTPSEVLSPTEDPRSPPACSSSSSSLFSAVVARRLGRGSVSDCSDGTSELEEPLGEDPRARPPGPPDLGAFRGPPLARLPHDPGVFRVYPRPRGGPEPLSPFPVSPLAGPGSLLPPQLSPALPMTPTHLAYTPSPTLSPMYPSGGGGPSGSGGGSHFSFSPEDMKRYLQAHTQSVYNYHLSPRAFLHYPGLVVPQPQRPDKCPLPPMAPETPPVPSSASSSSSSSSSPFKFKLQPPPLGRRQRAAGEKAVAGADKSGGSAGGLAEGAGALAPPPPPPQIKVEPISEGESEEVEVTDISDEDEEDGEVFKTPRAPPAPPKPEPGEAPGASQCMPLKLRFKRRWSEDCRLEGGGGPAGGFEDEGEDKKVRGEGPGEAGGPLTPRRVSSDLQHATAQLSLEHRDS
How it was run: as §1

ETV3L = target: T7, ETV3L (Homo sapiens, UniProt Q6ZN32 1-361)
T7 sequence: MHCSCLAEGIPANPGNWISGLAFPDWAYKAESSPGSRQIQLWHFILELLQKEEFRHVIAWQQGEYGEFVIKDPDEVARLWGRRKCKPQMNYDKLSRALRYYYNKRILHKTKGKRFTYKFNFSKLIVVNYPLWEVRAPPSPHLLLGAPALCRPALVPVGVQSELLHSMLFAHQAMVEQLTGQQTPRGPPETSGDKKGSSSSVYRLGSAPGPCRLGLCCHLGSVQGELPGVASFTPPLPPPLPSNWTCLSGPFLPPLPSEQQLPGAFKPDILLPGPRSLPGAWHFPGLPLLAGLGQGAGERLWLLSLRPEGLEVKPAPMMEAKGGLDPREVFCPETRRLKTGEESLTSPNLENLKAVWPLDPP
How it was run: as §1

ETS2 = target: T8, ETS2 (Homo sapiens, UniProt P15036 1-469)
T8 sequence: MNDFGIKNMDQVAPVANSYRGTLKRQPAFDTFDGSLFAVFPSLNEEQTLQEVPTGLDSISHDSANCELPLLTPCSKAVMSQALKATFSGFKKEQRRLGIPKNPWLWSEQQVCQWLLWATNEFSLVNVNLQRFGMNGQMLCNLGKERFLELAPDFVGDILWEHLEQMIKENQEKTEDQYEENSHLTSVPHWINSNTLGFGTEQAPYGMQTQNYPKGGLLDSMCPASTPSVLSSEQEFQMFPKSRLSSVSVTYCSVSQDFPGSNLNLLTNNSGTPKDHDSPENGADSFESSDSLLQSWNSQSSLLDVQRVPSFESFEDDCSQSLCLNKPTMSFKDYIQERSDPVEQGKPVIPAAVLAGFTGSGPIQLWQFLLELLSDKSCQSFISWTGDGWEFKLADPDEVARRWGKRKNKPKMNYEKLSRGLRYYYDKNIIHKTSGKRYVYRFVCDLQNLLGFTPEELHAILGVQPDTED
How it was run: as §1

SPDEF = target: T9, SPDEF (Homo sapiens, UniProt O95238 1-335)
T9 sequence: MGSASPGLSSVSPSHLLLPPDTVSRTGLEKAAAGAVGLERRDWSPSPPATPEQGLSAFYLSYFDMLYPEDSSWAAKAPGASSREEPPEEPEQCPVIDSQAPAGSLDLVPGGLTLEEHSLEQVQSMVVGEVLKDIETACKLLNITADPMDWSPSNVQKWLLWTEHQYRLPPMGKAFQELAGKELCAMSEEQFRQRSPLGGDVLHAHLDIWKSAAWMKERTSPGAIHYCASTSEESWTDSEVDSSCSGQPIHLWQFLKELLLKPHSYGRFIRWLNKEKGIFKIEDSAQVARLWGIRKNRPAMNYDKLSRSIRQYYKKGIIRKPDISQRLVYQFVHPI
How it was run: as §1

ETV7 = target: T10, ETV7 (Homo sapiens, UniProt Q9Y603 1-341)
T10 sequence: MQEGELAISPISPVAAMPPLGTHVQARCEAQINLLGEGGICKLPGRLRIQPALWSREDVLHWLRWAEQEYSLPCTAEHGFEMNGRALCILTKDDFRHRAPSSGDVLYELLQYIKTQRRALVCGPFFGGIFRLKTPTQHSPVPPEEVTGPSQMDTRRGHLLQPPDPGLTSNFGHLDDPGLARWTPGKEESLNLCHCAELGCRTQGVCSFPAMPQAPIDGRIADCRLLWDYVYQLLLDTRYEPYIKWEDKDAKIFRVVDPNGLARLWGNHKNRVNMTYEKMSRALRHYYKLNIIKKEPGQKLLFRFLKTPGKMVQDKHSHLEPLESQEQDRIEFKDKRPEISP
How it was run: as §1

ELF5 = target: T11, ELF5 (Homo sapiens, UniProt Q9UKW6-2 1-255)
T11 sequence: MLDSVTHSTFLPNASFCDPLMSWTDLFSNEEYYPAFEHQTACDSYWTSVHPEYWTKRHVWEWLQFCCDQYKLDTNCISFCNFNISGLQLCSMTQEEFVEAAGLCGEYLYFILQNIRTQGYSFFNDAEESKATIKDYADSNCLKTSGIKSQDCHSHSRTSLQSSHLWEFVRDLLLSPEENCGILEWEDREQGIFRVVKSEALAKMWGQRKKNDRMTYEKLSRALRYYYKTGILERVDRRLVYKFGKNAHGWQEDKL
How it was run: as §1

ETV3 = target: T12, ETV3 (Homo sapiens, UniProt P41162-2 1-143)
T12 sequence: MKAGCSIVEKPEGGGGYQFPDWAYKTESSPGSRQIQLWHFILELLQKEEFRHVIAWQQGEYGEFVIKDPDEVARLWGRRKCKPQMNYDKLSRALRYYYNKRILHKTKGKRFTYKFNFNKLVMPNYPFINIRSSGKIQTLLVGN
How it was run: as §1

ETV6 = ETV6 (Homo sapiens, UniProt P41212 1-452)
How it was run: as §1

Chain of ETV1 (P50549 whole entry): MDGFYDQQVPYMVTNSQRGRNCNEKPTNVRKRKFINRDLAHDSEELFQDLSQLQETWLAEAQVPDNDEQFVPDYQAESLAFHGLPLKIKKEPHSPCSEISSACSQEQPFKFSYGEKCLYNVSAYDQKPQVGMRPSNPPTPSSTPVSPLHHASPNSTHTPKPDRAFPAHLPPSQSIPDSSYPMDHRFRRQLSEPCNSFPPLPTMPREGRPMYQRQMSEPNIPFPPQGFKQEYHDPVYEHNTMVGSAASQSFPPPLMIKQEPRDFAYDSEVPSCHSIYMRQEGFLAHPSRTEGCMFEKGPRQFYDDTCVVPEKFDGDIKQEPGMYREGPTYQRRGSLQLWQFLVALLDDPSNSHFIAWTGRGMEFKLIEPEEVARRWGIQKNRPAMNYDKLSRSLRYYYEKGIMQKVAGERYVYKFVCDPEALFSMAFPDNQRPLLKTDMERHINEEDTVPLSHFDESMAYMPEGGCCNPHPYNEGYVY
Chain of ETV6 (P41212 whole entry): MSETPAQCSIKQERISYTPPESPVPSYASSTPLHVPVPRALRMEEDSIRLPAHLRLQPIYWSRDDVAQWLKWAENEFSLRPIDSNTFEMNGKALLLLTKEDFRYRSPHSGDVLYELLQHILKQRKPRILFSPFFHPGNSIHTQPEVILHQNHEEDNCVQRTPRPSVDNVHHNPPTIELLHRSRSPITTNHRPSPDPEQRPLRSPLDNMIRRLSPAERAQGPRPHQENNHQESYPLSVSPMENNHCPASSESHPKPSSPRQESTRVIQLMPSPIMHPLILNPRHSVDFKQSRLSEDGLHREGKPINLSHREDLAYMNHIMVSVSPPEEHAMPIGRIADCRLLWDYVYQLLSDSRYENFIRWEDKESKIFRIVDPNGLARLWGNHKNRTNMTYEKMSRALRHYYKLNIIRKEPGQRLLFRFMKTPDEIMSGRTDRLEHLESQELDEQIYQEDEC
Chain of ETV5 (P41161 whole entry): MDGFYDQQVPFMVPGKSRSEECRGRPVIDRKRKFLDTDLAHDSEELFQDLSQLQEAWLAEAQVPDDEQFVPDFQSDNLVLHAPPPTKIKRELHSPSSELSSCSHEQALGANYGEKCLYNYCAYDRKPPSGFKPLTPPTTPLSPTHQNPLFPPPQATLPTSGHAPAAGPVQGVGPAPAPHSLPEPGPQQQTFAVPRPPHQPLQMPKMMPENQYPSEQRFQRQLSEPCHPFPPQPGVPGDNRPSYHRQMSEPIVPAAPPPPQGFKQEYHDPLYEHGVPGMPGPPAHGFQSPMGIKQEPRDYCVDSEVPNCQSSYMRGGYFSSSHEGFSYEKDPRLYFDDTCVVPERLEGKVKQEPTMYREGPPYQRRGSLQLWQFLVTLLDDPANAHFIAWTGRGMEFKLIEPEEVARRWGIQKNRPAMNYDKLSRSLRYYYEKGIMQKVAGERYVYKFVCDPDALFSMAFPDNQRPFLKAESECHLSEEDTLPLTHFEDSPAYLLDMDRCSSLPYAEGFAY
Chain of ELF4 (Q99607 whole entry): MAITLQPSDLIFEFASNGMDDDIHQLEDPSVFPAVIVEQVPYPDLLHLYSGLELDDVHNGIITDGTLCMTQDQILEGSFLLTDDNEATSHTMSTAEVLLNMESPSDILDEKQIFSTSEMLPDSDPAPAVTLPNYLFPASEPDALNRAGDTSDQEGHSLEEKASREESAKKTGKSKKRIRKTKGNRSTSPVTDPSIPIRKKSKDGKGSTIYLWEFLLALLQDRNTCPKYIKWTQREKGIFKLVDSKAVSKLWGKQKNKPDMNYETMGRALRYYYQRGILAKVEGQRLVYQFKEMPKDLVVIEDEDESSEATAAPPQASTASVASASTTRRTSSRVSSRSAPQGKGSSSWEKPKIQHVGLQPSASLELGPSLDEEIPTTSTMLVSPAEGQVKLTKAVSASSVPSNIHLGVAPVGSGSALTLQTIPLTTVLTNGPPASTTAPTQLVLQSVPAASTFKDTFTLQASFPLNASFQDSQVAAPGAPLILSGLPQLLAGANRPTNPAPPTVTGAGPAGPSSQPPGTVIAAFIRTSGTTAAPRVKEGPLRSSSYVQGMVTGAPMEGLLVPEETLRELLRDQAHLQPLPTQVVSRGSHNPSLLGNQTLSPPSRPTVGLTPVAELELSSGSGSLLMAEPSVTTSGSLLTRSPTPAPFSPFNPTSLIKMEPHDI

Row | Sequence | binding signal (FEV) | binding signal (ETV5) | binding signal (SPIC) | binding signal (ELF4) | binding signal (ELK4) | binding signal (ETV2) | binding signal (ELF3) | binding signal (ETV1) | binding signal (ERF) | binding signal (ETV3L) | binding signal (ETS2) | binding signal (SPDEF) | binding signal (ETV7) | binding signal (ELF5) | binding signal (ETV3) | binding signal (ETV6)
1 | CCACCC | 1.17 fold enrichment (6-mer frequency, TF over GST control) | 1.25 fold enrichment (6-mer frequency, TF over GST control) | 1.21 fold enrichment (6-mer frequency, TF over GST control) | 1.32 fold enrichment (6-mer frequency, TF over GST control) | 1.38 fold enrichment (6-mer frequency, TF over GST control) | 1.3 fold enrichment (6-mer frequency, TF over GST control) | 1.37 fold enrichment (6-mer frequency, TF over GST control) | 1.16 fold enrichment (6-mer frequency, TF over GST control) | 1.24 fold enrichment (6-mer frequency, TF over GST control) | 1.37 fold enrichment (6-mer frequency, TF over GST control) | 1.18 fold enrichment (6-mer frequency, TF over GST control) | 1.22 fold enrichment (6-mer frequency, TF over GST control) | 1.09 fold enrichment (6-mer frequency, TF over GST control) | 1.21 fold enrichment (6-mer frequency, TF over GST control) | 1.28 fold enrichment (6-mer frequency, TF over GST control) | 1.24 fold enrichment (6-mer frequency, TF over GST control)
2 | CATCAC | 1.16 fold enrichment (6-mer frequency, TF over GST control) | 1.13 fold enrichment (6-mer frequency, TF over GST control) | 1.26 fold enrichment (6-mer frequency, TF over GST control) | 1.12 fold enrichment (6-mer frequency, TF over GST control) | 1.29 fold enrichment (6-mer frequency, TF over GST control) | 1.11 fold enrichment (6-mer frequency, TF over GST control) | 1.14 fold enrichment (6-mer frequency, TF over GST control) | 1.1 fold enrichment (6-mer frequency, TF over GST control) | 1.17 fold enrichment (6-mer frequency, TF over GST control) | 1.07 fold enrichment (6-mer frequency, TF over GST control) | 1.12 fold enrichment (6-mer frequency, TF over GST control) | 1.15 fold enrichment (6-mer frequency, TF over GST control) | 1.08 fold enrichment (6-mer frequency, TF over GST control) | 1.11 fold enrichment (6-mer frequency, TF over GST control) | 1.13 fold enrichment (6-mer frequency, TF over GST control) | 1.13 fold enrichment (6-mer frequency, TF over GST control)
3 | CACGCC | 1.19 fold enrichment (6-mer frequency, TF over GST control) | 1.17 fold enrichment (6-mer frequency, TF over GST control) | 1.01 fold enrichment (6-mer frequency, TF over GST control) | 1.25 fold enrichment (6-mer frequency, TF over GST control) | 1.24 fold enrichment (6-mer frequency, TF over GST control) | 1.22 fold enrichment (6-mer frequency, TF over GST control) | 1.27 fold enrichment (6-mer frequency, TF over GST control) | 1.19 fold enrichment (6-mer frequency, TF over GST control) | 1.21 fold enrichment (6-mer frequency, TF over GST control) | 1.2 fold enrichment (6-mer frequency, TF over GST control) | 1.09 fold enrichment (6-mer frequency, TF over GST control) | 1.05 fold enrichment (6-mer frequency, TF over GST control) | 1.12 fold enrichment (6-mer frequency, TF over GST control) | 1.1 fold enrichment (6-mer frequency, TF over GST control) | 1.2 fold enrichment (6-mer frequency, TF over GST control) | 1.17 fold enrichment (6-mer frequency, TF over GST control)

Source: PMC7862700, “An all-to-all approach to the identification of sequence-specific readers for epigenetic DNA modifications on cytosine”
